Results: the supplement of paper PMC11732987, “Enantioselective OTUD7B fragment discovery through chemoproteomics screening and high-throughput optimisation” (Communications Chemistry, 2025)

Columns and labels:
Test in all cases: log2 ratio of Biotin-Ahx-Ub-VS probe labelling (fragment/DMSO); higher = less target engagement (more negative = stronger competition), active = hit call of the paper (q ≤ 0.05, log2 ratio ≤ -1)
Details in all cases: compound concentration: 200 uM; treatment time: 3 h
USP19 = target: T1, USP19 (UniProt O94966)
T1 sequence (whole entry): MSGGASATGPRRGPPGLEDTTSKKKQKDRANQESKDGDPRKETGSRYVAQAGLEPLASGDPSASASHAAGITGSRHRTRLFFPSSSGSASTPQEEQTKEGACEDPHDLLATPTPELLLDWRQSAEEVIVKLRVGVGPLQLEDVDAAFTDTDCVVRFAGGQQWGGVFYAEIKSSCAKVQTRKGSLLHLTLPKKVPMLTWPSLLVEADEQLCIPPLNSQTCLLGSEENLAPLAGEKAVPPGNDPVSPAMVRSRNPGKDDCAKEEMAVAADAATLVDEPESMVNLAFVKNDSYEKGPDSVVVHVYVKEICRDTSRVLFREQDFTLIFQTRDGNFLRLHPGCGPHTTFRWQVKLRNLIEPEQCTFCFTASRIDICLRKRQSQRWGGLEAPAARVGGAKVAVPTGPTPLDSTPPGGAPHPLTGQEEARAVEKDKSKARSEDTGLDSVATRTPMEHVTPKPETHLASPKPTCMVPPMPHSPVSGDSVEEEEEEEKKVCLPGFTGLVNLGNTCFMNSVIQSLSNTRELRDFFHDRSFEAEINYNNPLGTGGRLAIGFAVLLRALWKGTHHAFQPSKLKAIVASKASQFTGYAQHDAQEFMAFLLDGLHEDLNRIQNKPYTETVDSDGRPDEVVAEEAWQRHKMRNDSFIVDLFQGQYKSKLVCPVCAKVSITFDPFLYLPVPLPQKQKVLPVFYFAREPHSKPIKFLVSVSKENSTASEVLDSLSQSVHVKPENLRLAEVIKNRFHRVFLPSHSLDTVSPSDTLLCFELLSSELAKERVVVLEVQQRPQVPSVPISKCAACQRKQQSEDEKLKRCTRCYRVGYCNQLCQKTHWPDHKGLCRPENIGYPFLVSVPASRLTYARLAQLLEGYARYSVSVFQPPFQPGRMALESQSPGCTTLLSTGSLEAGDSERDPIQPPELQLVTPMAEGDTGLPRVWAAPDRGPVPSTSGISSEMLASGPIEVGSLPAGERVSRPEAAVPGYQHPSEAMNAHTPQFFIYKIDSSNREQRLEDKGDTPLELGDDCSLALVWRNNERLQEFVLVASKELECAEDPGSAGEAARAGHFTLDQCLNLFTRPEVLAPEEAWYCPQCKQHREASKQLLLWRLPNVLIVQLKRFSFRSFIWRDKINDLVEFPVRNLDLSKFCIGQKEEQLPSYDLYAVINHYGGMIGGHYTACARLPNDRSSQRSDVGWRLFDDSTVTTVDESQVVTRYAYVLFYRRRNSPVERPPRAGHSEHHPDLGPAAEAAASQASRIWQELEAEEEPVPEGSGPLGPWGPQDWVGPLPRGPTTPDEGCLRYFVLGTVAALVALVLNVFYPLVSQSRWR
In short: (§1)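 Global-median-normalised Spectronaut label-free quantities were compared by unpaired t-test, and values are average log2 ratios of fragment over vehicle. Only proteins with ≥2 unique peptides were used. HEK293T lysate (495 µg per sample) was treated in triplicate with fragment at 200 µM or vehicle for 3 h and then with Biotin-Ahx-Ub-VS at 0.5 µM final for 1 h. Labelled DUBs were then NeutrAvidin-enriched, digested with LysC and trypsin, and run by diaPASEF LC-MS/MS.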

USP22 = target: T2, USP22 (UniProt Q9UPT9)
T2 sequence (whole entry): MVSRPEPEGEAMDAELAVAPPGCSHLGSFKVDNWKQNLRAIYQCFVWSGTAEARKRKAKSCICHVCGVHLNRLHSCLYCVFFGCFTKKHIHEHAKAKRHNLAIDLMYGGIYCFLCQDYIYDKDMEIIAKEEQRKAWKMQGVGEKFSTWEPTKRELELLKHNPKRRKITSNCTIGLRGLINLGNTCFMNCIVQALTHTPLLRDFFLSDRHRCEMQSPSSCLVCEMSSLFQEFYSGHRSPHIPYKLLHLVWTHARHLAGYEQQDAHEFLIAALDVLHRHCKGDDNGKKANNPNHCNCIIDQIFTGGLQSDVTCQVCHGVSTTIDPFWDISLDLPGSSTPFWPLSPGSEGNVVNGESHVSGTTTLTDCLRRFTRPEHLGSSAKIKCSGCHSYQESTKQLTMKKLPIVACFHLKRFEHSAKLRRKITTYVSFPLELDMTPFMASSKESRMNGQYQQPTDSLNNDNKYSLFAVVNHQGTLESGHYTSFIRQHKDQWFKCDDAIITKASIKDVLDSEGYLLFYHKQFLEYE
In short: as §1

USP24 = USP24 (UniProt Q9UPU5)
In short: as §1

USP25 = target: T3, USP25 (UniProt Q9UHP3)
T3 sequence (whole entry): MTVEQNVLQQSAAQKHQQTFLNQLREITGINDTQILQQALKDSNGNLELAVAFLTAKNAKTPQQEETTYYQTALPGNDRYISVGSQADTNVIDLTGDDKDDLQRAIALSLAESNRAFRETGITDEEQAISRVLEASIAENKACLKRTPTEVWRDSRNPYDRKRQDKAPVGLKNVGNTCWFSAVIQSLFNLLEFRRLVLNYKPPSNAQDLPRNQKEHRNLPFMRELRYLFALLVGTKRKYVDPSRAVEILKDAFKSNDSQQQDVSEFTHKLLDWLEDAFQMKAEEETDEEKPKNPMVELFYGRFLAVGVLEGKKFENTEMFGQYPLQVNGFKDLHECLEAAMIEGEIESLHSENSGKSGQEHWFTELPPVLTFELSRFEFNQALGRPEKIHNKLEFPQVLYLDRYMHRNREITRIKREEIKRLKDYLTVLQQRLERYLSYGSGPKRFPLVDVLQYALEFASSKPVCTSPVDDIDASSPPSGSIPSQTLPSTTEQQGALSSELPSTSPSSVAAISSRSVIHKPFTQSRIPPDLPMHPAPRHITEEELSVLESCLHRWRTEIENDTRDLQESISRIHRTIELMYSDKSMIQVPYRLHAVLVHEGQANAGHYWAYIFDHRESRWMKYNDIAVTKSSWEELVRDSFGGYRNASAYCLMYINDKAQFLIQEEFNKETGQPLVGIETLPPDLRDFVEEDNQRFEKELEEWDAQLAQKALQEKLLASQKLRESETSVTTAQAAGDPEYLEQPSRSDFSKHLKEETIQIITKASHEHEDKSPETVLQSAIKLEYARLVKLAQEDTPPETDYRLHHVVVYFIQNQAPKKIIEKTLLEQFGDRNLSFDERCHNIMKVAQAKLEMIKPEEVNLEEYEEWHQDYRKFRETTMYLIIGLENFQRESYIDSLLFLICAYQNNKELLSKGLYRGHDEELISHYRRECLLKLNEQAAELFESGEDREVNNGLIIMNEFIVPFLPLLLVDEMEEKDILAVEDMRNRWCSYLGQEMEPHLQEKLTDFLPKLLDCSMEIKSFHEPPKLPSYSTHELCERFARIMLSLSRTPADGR
In short: as §1

USP28 = target: T4, USP28 (UniProt Q96RU2)
T4 sequence (whole entry): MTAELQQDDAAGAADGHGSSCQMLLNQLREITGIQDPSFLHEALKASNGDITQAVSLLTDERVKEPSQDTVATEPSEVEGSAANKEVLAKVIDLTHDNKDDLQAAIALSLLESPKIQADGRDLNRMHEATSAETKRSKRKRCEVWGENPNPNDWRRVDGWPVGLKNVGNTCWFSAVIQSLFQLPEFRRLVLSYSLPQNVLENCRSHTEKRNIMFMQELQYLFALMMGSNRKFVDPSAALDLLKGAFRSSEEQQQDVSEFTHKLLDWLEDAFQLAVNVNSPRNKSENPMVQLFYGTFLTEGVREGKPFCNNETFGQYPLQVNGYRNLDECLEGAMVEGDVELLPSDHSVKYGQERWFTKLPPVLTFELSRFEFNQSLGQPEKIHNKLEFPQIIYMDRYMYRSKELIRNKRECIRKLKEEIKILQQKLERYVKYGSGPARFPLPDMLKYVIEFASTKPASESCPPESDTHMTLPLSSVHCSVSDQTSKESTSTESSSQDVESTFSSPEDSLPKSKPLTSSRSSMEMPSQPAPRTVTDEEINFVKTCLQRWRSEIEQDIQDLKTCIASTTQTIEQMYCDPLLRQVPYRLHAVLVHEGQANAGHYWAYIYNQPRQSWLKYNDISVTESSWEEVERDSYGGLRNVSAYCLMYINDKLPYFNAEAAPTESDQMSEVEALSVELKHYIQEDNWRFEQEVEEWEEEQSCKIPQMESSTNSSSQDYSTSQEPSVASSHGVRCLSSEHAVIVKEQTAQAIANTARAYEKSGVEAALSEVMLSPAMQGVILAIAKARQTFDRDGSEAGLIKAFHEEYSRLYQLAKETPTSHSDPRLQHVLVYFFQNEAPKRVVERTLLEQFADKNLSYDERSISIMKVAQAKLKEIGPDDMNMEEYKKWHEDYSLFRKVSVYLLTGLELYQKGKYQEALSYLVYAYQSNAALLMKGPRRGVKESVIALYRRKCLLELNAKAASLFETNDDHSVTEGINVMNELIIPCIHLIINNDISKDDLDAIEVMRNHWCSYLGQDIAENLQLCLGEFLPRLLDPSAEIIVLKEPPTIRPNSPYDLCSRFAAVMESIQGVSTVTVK
In short: as §1

Measured: log2 ratio of Biotin-Ahx-Ub-VS probe labelling

USP24, sequence (Q9UPU5 whole entry): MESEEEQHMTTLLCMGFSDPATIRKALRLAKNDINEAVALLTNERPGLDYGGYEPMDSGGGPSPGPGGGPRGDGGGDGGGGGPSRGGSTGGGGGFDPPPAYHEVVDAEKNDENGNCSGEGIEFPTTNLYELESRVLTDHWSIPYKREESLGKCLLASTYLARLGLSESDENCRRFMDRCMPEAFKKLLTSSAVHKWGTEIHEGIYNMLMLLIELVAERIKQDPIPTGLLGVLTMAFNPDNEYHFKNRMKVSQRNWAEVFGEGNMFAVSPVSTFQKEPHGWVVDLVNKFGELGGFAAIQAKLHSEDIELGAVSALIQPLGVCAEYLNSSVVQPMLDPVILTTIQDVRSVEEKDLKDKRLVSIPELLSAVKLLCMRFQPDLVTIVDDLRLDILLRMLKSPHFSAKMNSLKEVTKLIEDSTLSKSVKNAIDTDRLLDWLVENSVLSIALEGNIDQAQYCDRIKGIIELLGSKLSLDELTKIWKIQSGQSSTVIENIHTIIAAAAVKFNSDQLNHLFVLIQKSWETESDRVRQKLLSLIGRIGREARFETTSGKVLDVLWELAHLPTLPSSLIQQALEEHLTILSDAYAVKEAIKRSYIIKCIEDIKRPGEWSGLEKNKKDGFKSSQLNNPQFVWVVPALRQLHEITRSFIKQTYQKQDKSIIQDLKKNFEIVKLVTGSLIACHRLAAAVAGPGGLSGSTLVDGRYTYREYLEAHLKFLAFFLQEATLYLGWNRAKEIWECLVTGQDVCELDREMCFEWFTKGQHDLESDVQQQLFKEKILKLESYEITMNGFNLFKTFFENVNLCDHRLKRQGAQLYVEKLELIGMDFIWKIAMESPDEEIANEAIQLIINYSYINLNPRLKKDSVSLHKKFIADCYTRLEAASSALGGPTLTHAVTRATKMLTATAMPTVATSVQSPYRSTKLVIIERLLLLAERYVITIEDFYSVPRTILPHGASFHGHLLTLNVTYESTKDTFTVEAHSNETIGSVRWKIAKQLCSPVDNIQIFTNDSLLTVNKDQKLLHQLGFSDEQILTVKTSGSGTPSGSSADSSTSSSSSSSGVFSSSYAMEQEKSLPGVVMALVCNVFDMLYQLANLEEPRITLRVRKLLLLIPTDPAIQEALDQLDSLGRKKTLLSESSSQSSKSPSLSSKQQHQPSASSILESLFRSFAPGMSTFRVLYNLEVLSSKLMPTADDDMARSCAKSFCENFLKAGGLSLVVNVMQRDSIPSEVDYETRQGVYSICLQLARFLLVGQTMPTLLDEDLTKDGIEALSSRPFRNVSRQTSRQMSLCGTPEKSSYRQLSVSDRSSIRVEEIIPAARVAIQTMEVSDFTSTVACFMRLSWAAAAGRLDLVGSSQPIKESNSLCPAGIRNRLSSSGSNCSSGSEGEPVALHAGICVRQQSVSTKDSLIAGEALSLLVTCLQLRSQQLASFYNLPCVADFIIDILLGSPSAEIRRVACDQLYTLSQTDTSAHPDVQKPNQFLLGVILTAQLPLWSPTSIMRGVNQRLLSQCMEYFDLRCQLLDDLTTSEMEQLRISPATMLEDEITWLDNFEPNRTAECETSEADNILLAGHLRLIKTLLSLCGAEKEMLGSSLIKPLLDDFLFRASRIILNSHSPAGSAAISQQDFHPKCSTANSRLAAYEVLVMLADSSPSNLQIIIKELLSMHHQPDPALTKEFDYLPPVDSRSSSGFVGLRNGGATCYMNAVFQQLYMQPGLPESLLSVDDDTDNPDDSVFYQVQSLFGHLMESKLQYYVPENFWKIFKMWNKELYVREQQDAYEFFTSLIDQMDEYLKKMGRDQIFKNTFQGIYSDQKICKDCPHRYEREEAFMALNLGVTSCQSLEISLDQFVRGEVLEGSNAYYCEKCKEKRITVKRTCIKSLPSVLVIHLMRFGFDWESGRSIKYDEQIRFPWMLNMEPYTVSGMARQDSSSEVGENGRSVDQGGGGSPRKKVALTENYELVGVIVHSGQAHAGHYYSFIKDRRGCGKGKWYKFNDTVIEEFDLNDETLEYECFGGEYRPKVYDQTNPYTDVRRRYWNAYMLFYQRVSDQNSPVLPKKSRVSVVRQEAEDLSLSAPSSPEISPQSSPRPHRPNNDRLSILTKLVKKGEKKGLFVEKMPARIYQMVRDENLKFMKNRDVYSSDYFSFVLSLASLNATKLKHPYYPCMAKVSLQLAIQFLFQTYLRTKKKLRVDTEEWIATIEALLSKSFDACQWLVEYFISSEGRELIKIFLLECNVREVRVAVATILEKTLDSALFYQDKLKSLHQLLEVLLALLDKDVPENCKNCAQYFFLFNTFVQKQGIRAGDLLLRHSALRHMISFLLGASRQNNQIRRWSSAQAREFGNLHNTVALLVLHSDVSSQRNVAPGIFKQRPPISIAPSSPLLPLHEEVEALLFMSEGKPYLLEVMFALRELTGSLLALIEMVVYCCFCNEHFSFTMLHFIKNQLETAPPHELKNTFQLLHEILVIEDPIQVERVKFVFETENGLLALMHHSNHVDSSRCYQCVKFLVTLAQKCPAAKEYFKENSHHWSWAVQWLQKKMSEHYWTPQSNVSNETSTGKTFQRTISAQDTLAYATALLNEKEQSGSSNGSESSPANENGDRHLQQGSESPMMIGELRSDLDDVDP

O=C(CCl)N1CCC(C(O)c2ccc(F)cc2)CC1 (stereo not given)
inactive: USP19 0.0656 | USP22 0.13 | USP24 -0.164 | USP25 0.058 | USP28 -0.0428
